Among the data in PubChem BioAssay (NCI) are growth values, retold here.

This is part of a sample that, as a whole, favours compounds with a hit. Of some 83,000 tested, about 20% had one in any assay.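 Interpretation: 100, growth as untreated; towards 0, rising growth inhibition; 0, no net growth; 0 to -100, cell death. Compounds scoring below 10 were considered active.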 Activity calls are given as the source filed them.

In the assay the test system is T-47D breast. The assay can be described thus: NCI-60 one-dose screen, 48 h (100 = growth as untreated, 0 = no growth, -100 = all killed). The conditions noted are these: 10 µM unless noted.
Consider `CC(=O)Nc1nc(C(=O)N2N=C(C)/C(=C/c3cccs3)C2=O)cs1`, for which the growth was 100% (inactive). Next, `C=C1C(=O)O[C@H]2[C@H]1CC/C(COC(=O)NCCc1ccc(Br)cc1)=C\CC[C@@]1(C)O[C@@H]21`: -21% (active); `CCCCCCCCCCCCNC(=S)N/N=C/c1ccc(Cl)c(Cl)c1`: 94.9% (inactive); `CCCCCCCCCCCCCCCCC(Br)C(=O)O` (stereo not drawn): 86.7% (inactive). Regarding `CCN(Cc1ccc(CN(CC)C(=O)C(Cl)(Cl)Cl)cc1)C(=O)C(Cl)(Cl)Cl`, the growth is 78.2% (inactive). As for `CS(=O)(=O)N(c1cc(-c2ccc3ncnc(Nc4cccc(Cl)c4)c3c2)cnc1Cl)S(C)(=O)=O`, the growth is -2.25% (active).

As for `COc1cc(C(=O)/C=C/c2cc(C(=O)c3cc(OC)c(OC)c(OC)c3)ccc2OC)ccc1N`, the growth is 18% (inactive).

Turning to `CCCCCCCCCCC/C=C\C[C@H](O)C/C=C1/C(=O)C=C[C@@H]1C/C=C\CCCC(=O)OC`, the growth was -8.92% (active). Regarding `O=S(=O)(NCCCNc1cc(-c2cn(-c3ccccc3)nc2-c2cccc(O)c2)ccn1)c1ccc(Cl)cc1`, the growth was 8.59% (active). Next, `CC(=O)/C=C/c1cc2cc(Cl)ccc2[nH]c1=O`: 50% (inactive); `CC(=O)Nc1nc(C(=O)N2N=C(C)/C(=C/c3ccccc3)C2=O)cs1`: 98.6% (inactive).

Regarding `COC(=O)CCCCN=Cc1c(O)c(O)c(C(C)C)c2cc(C)c(-c3c(C)cc4c(C(C)C)c(O)c(O)c(C=NCCCCC(=O)OC)c4c3O)c(O)c12`, the growth was 24.9% (inactive). Next, `COc1cccc(C2CC(=O)Nc3c2c(C)nn3-c2nc3ccccc3[nH]2)c1OC` (stereo not drawn): 64.5% (inactive).
